From paper PMC10812921, “Transcriptional Coactivator BOB1 (OBF1, OCA-B) Modulates the Specificity of DNA Recognition by the POU-Domain Factors OCT1 and OCT2 in a Monomeric Configuration” come the findings set out here.

One assay has as its target POU1 (OCT1 POU domain) (human, UniProt P14859 260-458). Description: EMSA-SELEX-seq; no BOB1; 20 mM Tris-HCl pH 7.6, 140 mM NaCl, 10% glycerol, 0.5 mM EDTA, 0.05% Triton X-100, 0.1 mg/mL BSA, 0.1 mg/mL poly(dI-dC), 5 mM DTT, room temperature, 20 min; high values mean tight binding. Conditions: protein: recombinant; dsDNA, one strand shown. The gist of the method:
(§1)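 With or without 28 ng coactivator protein, 30 ng of tagged POU-domain protein was combined with 300 ng of a PCR-amplified double-stranded random 35-nt library in 20 μL Tris–HCl pH 7.6 binding buffer for 20 min at RT. The protein came from E. coli BL21 and had been purified under denaturing conditions and renatured. Four rounds of cutting complex bands from native 6% PAGE, elution and PCR amplification preceded Illumina sequencing. The binding preference figure is the percentage of sequenced 8-mers matching a motif pattern.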
For orientation: A gel shift assay detects complexes by their altered migration in electrophoresis.

A further assay concerns the target T1, POU2 (OCT2 POU domain) (human, UniProt P09086 175-386).
T1 sequence: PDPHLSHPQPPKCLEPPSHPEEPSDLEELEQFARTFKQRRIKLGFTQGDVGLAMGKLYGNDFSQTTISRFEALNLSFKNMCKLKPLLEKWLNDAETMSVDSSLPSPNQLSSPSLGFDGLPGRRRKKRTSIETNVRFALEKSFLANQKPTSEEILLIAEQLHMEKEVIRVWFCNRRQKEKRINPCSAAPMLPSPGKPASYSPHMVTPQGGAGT
The assay is described as above. Conditions: protein: recombinant; dsDNA, one strand shown. The method in brief:
as §1

Assay [1] concerns the target POU1 (OCT1 POU domain);BOB1 (OBF1, OCA-B) (human;human, UniProt P14859;Q16633 260-458;1-256, |). As to the kind of experiment: EMSA-SELEX-seq; with BOB1 (ternary complex band); 20 mM Tris-HCl pH 7.6, 140 mM NaCl, 10% glycerol, 0.5 mM EDTA, 0.05% Triton X-100, 0.1 mg/mL BSA, 0.1 mg/mL poly(dI-dC), 5 mM DTT, room temperature, 20 min; high values mean tight binding. Particulars: protein: recombinant;recombinant; copies: 1;1; dsDNA, one strand shown. The method in brief: as §1

Assay [2] deals with T2, POU2 (OCT2 POU domain);BOB1 (OBF1, OCA-B) (human;human, UniProt P09086;Q16633 175-386;1-256, |).
T2 sequence 1: T1 sequence
T2 sequence 2: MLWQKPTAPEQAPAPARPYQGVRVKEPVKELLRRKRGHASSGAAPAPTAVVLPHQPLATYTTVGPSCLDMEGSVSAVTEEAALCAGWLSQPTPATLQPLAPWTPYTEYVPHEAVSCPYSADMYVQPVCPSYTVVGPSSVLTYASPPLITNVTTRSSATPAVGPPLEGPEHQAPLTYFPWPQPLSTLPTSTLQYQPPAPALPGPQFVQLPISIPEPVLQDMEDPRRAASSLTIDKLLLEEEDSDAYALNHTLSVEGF
The assay is described as above. Conditions: protein: recombinant;recombinant; copies: 1;1; dsDNA, one strand shown. The method in brief: as §1

Chain of POU1 (OCT1 POU domain) (P14859 260-458): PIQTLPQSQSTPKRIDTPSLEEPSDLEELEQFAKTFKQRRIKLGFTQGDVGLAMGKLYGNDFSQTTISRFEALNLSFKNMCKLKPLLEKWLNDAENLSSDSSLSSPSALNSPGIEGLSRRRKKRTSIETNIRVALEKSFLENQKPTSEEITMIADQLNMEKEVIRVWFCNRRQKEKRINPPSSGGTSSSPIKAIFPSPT

In the case of AGTTTAAG, the binding signal is 0.05 % of ANNNNAAN 8-mers in the assay with POU1 (OCT1 POU domain), 0.0656 % of ANNNNAAN 8-mers in the assay with POU2 (OCT2 POU domain), 0.0519 % of ANNNNAAN 8-mers in assay [1] and 0.0504 % of ANNNNAAN 8-mers in assay [2].

As for ATGCTAAC, the binding signal with POU1 (OCT1 POU domain) is 0.0671 % of ANNNNAAN 8-mers; with POU2 (OCT2 POU domain) it was 0.0949 % of ANNNNAAN 8-mers; in assay [1] it was 0.0347 % of ANNNNAAN 8-mers; in assay [2], 0.0495 % of ANNNNAAN 8-mers.

Turning to ATGATAAG, the binding signal with POU1 (OCT1 POU domain) is 0.0843 % of ANNNNAAN 8-mers; in the assay with POU2 (OCT2 POU domain), 0.0984 % of ANNNNAAN 8-mers; in assay [1] it was 0.0714 % of ANNNNAAN 8-mers; in assay [2], 0.0768 % of ANNNNAAN 8-mers.

For the sequence ATTCTAAG, the binding signal in the assay with POU1 (OCT1 POU domain) was 0.0747 % of ANNNNAAN 8-mers; with POU2 (OCT2 POU domain), 0.0857 % of ANNNNAAN 8-mers; in assay [1] it was 0.0593 % of ANNNNAAN 8-mers; in assay [2], 0.0702 % of ANNNNAAN 8-mers.

For AATTGAAA, the binding signal with POU1 (OCT1 POU domain) is 0.113 % of ANNNNAAN 8-mers; in the assay with POU2 (OCT2 POU domain) it was 0.131 % of ANNNNAAN 8-mers; in assay [1] it was 0.114 % of ANNNNAAN 8-mers; in assay [2], 0.0817 % of ANNNNAAN 8-mers.

Take AGCTAAAA: the binding signal was 0.0282 % of ANNNNAAN 8-mers with POU1 (OCT1 POU domain), 0.038 % of ANNNNAAN 8-mers with POU2 (OCT2 POU domain), 0.0425 % of ANNNNAAN 8-mers in assay [1] and 0.0338 % of ANNNNAAN 8-mers in assay [2].

On to ACGGTAAA, for which the binding signal in the assay with POU1 (OCT1 POU domain) was 0.0389 % of ANNNNAAN 8-mers; in the assay with POU2 (OCT2 POU domain) it was 0.0524 % of ANNNNAAN 8-mers; in assay [1] it was 0.0507 % of ANNNNAAN 8-mers; in assay [2], 0.0504 % of ANNNNAAN 8-mers.

For the sequence AGGGGAAC, the binding signal is 0.0416 % of ANNNNAAN 8-mers with POU1 (OCT1 POU domain), 0.0414 % of ANNNNAAN 8-mers with POU2 (OCT2 POU domain), 0.0355 % of ANNNNAAN 8-mers in assay [1] and 0.0487 % of ANNNNAAN 8-mers in assay [2].

For the sequence ATCGGAAT, the binding signal with POU1 (OCT1 POU domain) is 0.0717 % of ANNNNAAN 8-mers; in the assay with POU2 (OCT2 POU domain), 0.0869 % of ANNNNAAN 8-mers; in assay [1], 0.0581 % of ANNNNAAN 8-mers; in assay [2] it was 0.0768 % of ANNNNAAN 8-mers.

With AAGTCAAG, the binding signal with POU1 (OCT1 POU domain) was 0.0332 % of ANNNNAAN 8-mers; in the assay with POU2 (OCT2 POU domain) it was 0.0403 % of ANNNNAAN 8-mers; in assay [1] it was 0.0367 % of ANNNNAAN 8-mers; in assay [2] it was 0.033 % of ANNNNAAN 8-mers.

Consider AACGAAAC, for which the binding signal in the assay with POU1 (OCT1 POU domain) is 0.0225 % of ANNNNAAN 8-mers; with POU2 (OCT2 POU domain) it was 0.027 % of ANNNNAAN 8-mers; in assay [1] it was 0.0238 % of ANNNNAAN 8-mers; in assay [2], 0.0157 % of ANNNNAAN 8-mers.

As for AGTCTAAA, the binding signal is 0.037 % of ANNNNAAN 8-mers with POU1 (OCT1 POU domain), 0.0501 % of ANNNNAAN 8-mers with POU2 (OCT2 POU domain), 0.0398 % of ANNNNAAN 8-mers in assay [1] and 0.0504 % of ANNNNAAN 8-mers in assay [2].

On to ATTCTAAC, for which the binding signal in the assay with POU1 (OCT1 POU domain) is 0.0503 % of ANNNNAAN 8-mers; with POU2 (OCT2 POU domain), 0.0495 % of ANNNNAAN 8-mers; in assay [1], 0.0328 % of ANNNNAAN 8-mers; in assay [2], 0.0322 % of ANNNNAAN 8-mers.

Regarding AGTCGAAT, the binding signal was 0.061 % of ANNNNAAN 8-mers with POU1 (OCT1 POU domain), 0.0604 % of ANNNNAAN 8-mers in the assay with POU2 (OCT2 POU domain), 0.0468 % of ANNNNAAN 8-mers in assay [1] and 0.0611 % of ANNNNAAN 8-mers in assay [2].

Take AAGACAAT: the binding signal is 0.0477 % of ANNNNAAN 8-mers with POU1 (OCT1 POU domain), 0.0478 % of ANNNNAAN 8-mers with POU2 (OCT2 POU domain), 0.0382 % of ANNNNAAN 8-mers in assay [1] and 0.0405 % of ANNNNAAN 8-mers in assay [2].
